From PubChem BioAssay (NCATS)
A number with no mark means an inactive call. Results filed as inconclusive are left out. A call without a number means that no potency is given here. The source made the active and inactive calls. Calls come from the whole dose curve; as a rule, active = well fitted curve in the direction sought with a large enough effect; inconclusive = small, poorly fitted or top-dose-only effect, or another doubt; inactive = no such curve, though single readings can be large; an effect the other way counts as inactive or inconclusive.

Assays:
[1] = target: Glutathione peroxidase 1 (Homo sapiens) (UniProt P07203); assay: Primary qHTS Assay for Inhibitors of Recombinant Selenoprotein Glutathione Peroxidase 1 (GPX1) (AID 1845191); settings: recombinant GPX1, GR-coupled NADPH fluorescence, 15 min; series mostly up to 27.7 µM; note: nearly all actives have a fitted effect of over 65% in size
Glutathione peroxidase 1 (Homo sapiens), sequence (P07203 whole entry, looked up): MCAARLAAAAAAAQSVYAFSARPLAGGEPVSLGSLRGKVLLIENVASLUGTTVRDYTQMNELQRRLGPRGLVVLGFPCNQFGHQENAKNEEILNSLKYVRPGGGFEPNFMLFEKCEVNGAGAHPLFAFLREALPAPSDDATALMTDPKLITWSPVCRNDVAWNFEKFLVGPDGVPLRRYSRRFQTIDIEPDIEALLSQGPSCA
Procedure, shortened: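 10 nM GPX1 + cpd, 30 min RT; start w/ 1 mM GSH, 0.5 mM cumene hydroperoxide, 0.5 mM NADPH, 100 nM GR, 0.01% BSA; buffer 50 mM Tris-HCl pH 7.5, 2 mM EDTA, 150 mM NaCl; Fl 340/450, 0 & 15 min.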

[2] = target: Phospholipid hydroperoxide glutathione peroxidase GPX4 (Homo sapiens) (UniProt P36969); assay: Primary qHTS Assay for Inhibitors of Recombinant Selenoprotein Glutathione Peroxidase 4 (GPX4) (AID 1845192); settings: recombinant GPX4, GR-coupled NADPH fluorescence, 15 min; series mostly up to 27.8 µM; note: nearly all actives have a fitted effect of over 65% in size
Phospholipid hydroperoxide glutathione peroxidase GPX4 (Homo sapiens), sequence (P36969 whole entry, looked up): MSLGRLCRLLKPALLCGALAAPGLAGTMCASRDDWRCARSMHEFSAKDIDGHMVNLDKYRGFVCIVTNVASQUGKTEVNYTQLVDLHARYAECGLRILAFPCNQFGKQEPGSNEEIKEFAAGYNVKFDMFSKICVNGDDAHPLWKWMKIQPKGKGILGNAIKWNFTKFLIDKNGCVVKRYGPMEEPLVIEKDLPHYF
Procedure, shortened: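 NADPH consumption, followed by fluorescence at 340/450 nm between 0 and 15 min, reports GPX4 activity via coupled glutathione reductase (100 nM). Enzyme 200 nM was pre-exposed to compound 30 min; 0.5 mM cumene hydroperoxide and 1 mM GSH served as substrates.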

[3] = target: Luciferin 4-monooxygenase (Photinus pyralis) (UniProt P08659); assay: Primary firefly luciferase (FLuc) qHTS assay for identification of artifact compounds. (AID 1845220); settings: purified firefly luciferase, luminescence, 5 min; series mostly up to 54.1 µM; note: nearly all actives have a fitted effect of over 60% in size
Procedure, shortened: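 Compounds sat 15 min at room temperature with 10 uM luciferin and 10 uM ATP (pH 7.6 Tris acetate). Firefly luciferase (10 nM final) was then added, and luminescence was read 5 min later. Data normalized to no-enzyme and DMSO controls were Hill-fitted.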

[4] = Primary fluorescence-based thiol-reactive (MSTI) qHTS assay for identification of artifact compounds. (AID 1845221); settings: MSTI thiol-reactivity probe, 1 h; series mostly up to 53.8 µM; note: nearly all actives have a fitted effect of over 65% in size; note: potency is the fitted concentration of half-maximal effect;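 for activity change, negative = thiol reactive: thiol-reactive compounds lower the probe fluorescence signal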
Procedure, shortened: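 First, 4 uM MSTI in 2% DMSO/PBS pH 7.4 was dispensed; next, compounds were added; then plates sat 1 h at room temperature without light. Finally, emission at 598 nm was recorded.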

[5] = test system: Nanoluciferase (engineered Oplophorus gracilirostris luciferase); assay: Primary Nanoluciferase (NLuc) qHTS assay for identification of artifact compounds. (AID 1845222); settings: NLuc-conditioned medium, Nano-Glo luminescence, 5 min; series mostly up to 54.1 µM
Procedure, shortened: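 Luminescence from secreted NLuc (filtered, 1:55-diluted S16 cell medium) read 5 min after Nano-Glo substrate; compounds preincubated 15 min, RT. Hill fits of inhibition normalized to DMSO and no-enzyme.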

[6] = Primary redox qHTS assay for identification of artifact compounds. (AID 1845223); settings: Amplex Red/HRP redox cycling with DTT, fluorescence; series mostly up to 53.8 µM
Procedure, shortened: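 Amplex Red (25 uM) and HRP (250 mU/mL) in HBSS, with compounds for 15 min, then 250 uM DTT for 30 min, room temperature, dark. Fluorescence 525/598 nm read; normalized to DMSO and 10 uM DA3003; Hill fit.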

| Compound | Potency [1] | Potency [2] | Potency [3] | Potency [4] | Potency [5] | Potency [6] | activity change, negative = inhibition [3] | activity change, negative = thiol reactive [4] | activity, negative = inhibition [5] | redox activity (% of DA3003) [6] | outcome [3] |
| --- | --- | --- | --- | --- | --- | --- | --- | --- | --- | --- | --- |
| C[C@H](O)C(O)(C(=O)OCc1ccccc1NC(=O)CCC(N)C(=O)O)[C@H](C)O (stereo not given in full) | inactive | inactive | inactive | inactive | inactive | inactive |  |  |  |  |  |
| CC(=O)OC[C@]12[C@@H](OC(=O)c3ccoc3)C[C@@H]3[C@@H](OC(C)=O)[C@]1(OC3(C)C)[C@@](C)(O)C[C@H](OC(=O)c1ccoc1)[C@@H]2OC(=O)c1ccoc1 | inactive | inactive | inactive | inactive | inactive | inactive |  |  |  |  |  |
| C=C1CCC(OC(C)=O)C2(C)CC3OC(=O)C(C)=C3CC12 (stereo not given) | inactive | inactive | inactive | inactive | inactive | inactive |  |  |  |  |  |
| C[C@@H]1O[C@@H](OC[C@H]2O[C@@H](OCc3ccccc3)[C@H](O)[C@@H](O)[C@@H]2O)[C@H](O)[C@H](O)[C@H]1O | inactive | inactive | inactive | 5.19 µM (active) | inactive | inactive |  |  |  |  |  |
| CC(C)=CCC[C@](C)(O[C@@H]1O[C@H](CO[C@@H]2O[C@@H](CO)[C@H](O)[C@H]2O[C@@H]2OC[C@@H](O)[C@H](O)[C@H]2O)[C@@H](O)[C@H](O)[C@H]1O)[C@H]1CC[C@]2(C)[C@@H]1[C@H](O)CC1[C@@]3(C)CC[C@H](O[C@@H]4O[C@H](CO)[C@@H](O)[C@H](O)[C@H]4O[C@@H]4O[C@H](CO)[C@@H](O)[C@H](O)[C@H]4O)C(C)(C)C3CC[C@]12C (stereo not given in full) | inactive | inactive |  |  |  |  | 0.984% [at 11.6 µM] | 132% [at 11.5 µM] | 0% [at 11.6 µM] | -2.65% [at 11.5 µM] |  |
| C[C@@H](c1ccccc1)N(C(N)=NC#N)c1cccc2ncccc12 | inactive | inactive | inactive | inactive | inactive | inactive |  |  |  |  |  |
| C[C@@H]1O[C@@H](O[C@H]2[C@@H]3C=CO[C@@H](O[C@@H]4O[C@H](CO)[C@@H](O)[C@H](O)[C@H]4O)[C@@H]3[C@@]3(CO)O[C@@H]23)[C@H](OC(=O)/C=C/c2ccc(O)cc2)[C@H](O)[C@H]1O | inactive | inactive | inactive | 3.54 µM (active) | inactive | inactive |  |  |  |  |  |
| CC1C2=CC(=O)OC2(O)CC2C1C(O)CC1C(C)(CO)CCCC21C (stereo not given) | inactive | inactive | inactive | inactive | inactive | inactive |  |  |  |  |  |
| COC(=O)C1=COC(OC2OC(CO)C(O)C(O)C2O)C2C(COC(=O)/C=C/c3ccc(O)c(O)c3)C(O)C(O)C12 (stereo not given) | inactive | inactive | inactive | 2.51 µM (active) | inactive | inactive |  |  |  |  |  |
| CC(C)(O)/C=C/C(=O)[C@](C)(O)[C@H]1[C@H](O)C[C@@]2(C)[C@@H]3CC=C4[C@@H](C=C(O[C@@H]5O[C@H](CO)[C@@H](O)[C@H](O)[C@H]5O)C(=O)C4(C)C)[C@]3(C)C(=O)C[C@]12C | inactive | inactive | inactive | inactive | inactive | inactive |  |  |  |  |  |
| C=C(C(=O)O)C1CC(O)C2(C)CCCC(C)(O)C2C1 (stereo not given) | inactive | inactive | inactive | 11.9 µM (active) | inactive | inactive |  |  |  |  |  |
| O=C(O)c1ccncc1Nc1nn(CCN2CCC(F)(F)CC2)c2ccc(F)cc12 | inactive | inactive | inactive | 1.34 µM (active) | inactive | inactive |  |  |  |  |  |
| CC1(C)CCCC2(C)c3c4c(c(=O)oc(=O)c3=CCC12)=CCC1C(C)(C)CCCC41C (stereo not given) | inactive | inactive | inactive | inactive | inactive | inactive |  |  |  |  |  |
| C/C1=C\CC(C)(C)/C=C/C/C(C(=O)O)=C/CC1 | inactive | inactive | inactive | inactive | inactive | inactive |  |  |  |  |  |
| C=CC(C)(O)C1CC2C3(C)CCCC(C)(C)C3C(O)C(O)C2(C)O1 (stereo not given) | inactive | inactive | inactive | inactive | inactive | inactive |  |  |  |  |  |
| CC(CC12CCCN1C(=O)C1CCCN1C2=O)OC(N)=O (stereo not given) | inactive | inactive | inactive | inactive | inactive | inactive |  |  |  |  |  |
| CC(=O)O[C@@H]1[C@H](OC(C)=O)C[C@@]2(C)C(CC[C@@H](C)[C@]23Cc2c(O)cc4c(c2O3)CN([C@@H](CCC(=O)O)C(=O)O)C4=O)C1(C)C (stereo not given in full) | inactive | inactive | inactive | inactive | inactive | inactive |  |  |  |  |  |
| Cc1ccccc1-n1nc(-c2c(-c3ccc(F)cc3)nn3c2NC[C@@H](CO)C3)ccc1=O | inactive | inactive | inactive | inactive | inactive | inactive |  |  |  |  |  |

| Compound | Potency [1] | Potency [2] | Potency [3] | Potency [4] | Potency [5] | Potency [6] | activity change, negative = inhibition [3] | activity change, negative = thiol reactive [4] | activity, negative = inhibition [5] | redox activity (% of DA3003) [6] | outcome [3] |
| --- | --- | --- | --- | --- | --- | --- | --- | --- | --- | --- | --- |
| CSCC1OC(n2cnc3c(=O)[nH]cnc32)C(O)C1O (stereo not given) | inactive | inactive | inactive | inactive | inactive | inactive |  |  |  |  |  |
| CC1=CC(=O)CC(C)(C)C1CO[C@@H]1O[C@H](CO)[C@@H](O)[C@H](O)[C@H]1O (stereo not given in full) | inactive | inactive | inactive | inactive | inactive | inactive |  |  |  |  |  |
| CC1(C)CC[C@]2(C(=O)O[C@@H]3O[C@H](CO)[C@@H](O)[C@H](O)[C@H]3O)CC[C@]3(C)C(=CCC4[C@@]5(C)CC[C@H](O[C@@H]6O[C@H](C(=O)O)[C@@H](O[C@@H]7O[C@H](CO)[C@@H](O)[C@H](O)[C@H]7O)[C@H](O)[C@H]6O[C@@H]6O[C@H](CO)[C@@H](O)[C@H](O)[C@H]6O)C(C)(C)C5CC[C@]43C)C2C1 (stereo not given in full) | inactive | inactive |  |  |  |  |  | 240% [at 11.5 µM] | 0% [at 11.6 µM] | 12.6% [at 11.5 µM] | inactive [at 11.6 µM] |
| Cc1ccc(Cl)cc1N(CC(=O)Nc1c(F)cccc1F)S(C)(=O)=O | inactive | inactive | inactive | inactive | inactive | inactive |  |  |  |  |  |
| O=C(O)/C=C/c1ccc(O[C@@H]2O[C@H](CO)[C@@H](O)[C@H](O)[C@H]2O)cc1 | inactive | inactive | inactive | inactive | inactive | inactive |  |  |  |  |  |
| CC(C)[C@](O)(c1ccc2cc(OC(F)F)c(OC(F)F)cc2c1)c1cn[nH]n1 | inactive | inactive | inactive | inactive | inactive | inactive |  |  |  |  |  |
| COC(=O)C1=CO[C@@H](O[C@@H]2O[C@H](CO)[C@@H](O)[C@H](O)[C@H]2O)[C@H]2[C@@H]1C=C[C@]21C=C([C@H](C)OC(=O)/C=C/c2ccc(O[C@@H]3O[C@H](CO)[C@@H](O)[C@H](O)[C@H]3O)cc2)C(=O)O1 | inactive | inactive | inactive | inactive | inactive | inactive |  |  |  |  |  |
| Cc1cn2cc(CC(=O)N3CCC4(CC3)CN(Cc3ccc(-n5nccn5)cc3Cl)C4)nc2s1 | inactive | inactive | inactive | inactive | inactive | inactive |  |  |  |  |  |
| CC(C)Oc1ccc(-c2nc(-c3cccc4c3CCC4NCCC(=O)O)no2)cc1C#N (stereo not given) | inactive | inactive | inactive | inactive | inactive | inactive |  |  |  |  |  |
| CC[C@@H](C)[C@H](N)C(=O)N1Cc2ccccc2C1 | inactive | inactive | inactive | inactive | inactive | inactive |  |  |  |  |  |
| COC(=O)[C@H](O)[C@H]1C(C)(C)[C@H](OC(C)=O)[C@@]2(O)C(=O)[C@]1(C)C1CC[C@]3(C)C(CC(=O)O[C@H]3c3ccoc3)[C@]13O[C@@H]32 (stereo not given in full) | inactive | inactive | inactive | inactive | inactive | inactive |  |  |  |  |  |
| COc1cc2nc(=NC(=O)c3cccnc3)n3c(c2cc1OC)NCC3 | inactive | inactive | inactive | inactive | inactive | inactive |  |  |  |  |  |
| CC(C)=C1CC2[C@](C)(CC[C@@H](OC(=O)C3(C)OC3C)[C@@]2(C)O)CC1=O (stereo not given in full) | inactive | inactive | inactive | inactive | inactive | inactive |  |  |  |  |  |
| C=C1CC2C3(C)C(O)CC(=O)C(C)(C)C3C(O)C(OC(C)=O)C2(C)C2C(=O)OC(C)(C(=O)OC)C(=O)C12C (stereo not given) | inactive | inactive | inactive | inactive | inactive | inactive |  |  |  |  |  |
| O=C(/C=C/c1ccc(O)c(O)c1)O[C@@H]1[C@@H](O)[C@H](OC2CCCCC2O)O[C@H](CO)[C@H]1O (stereo not given in full) | inactive | inactive | inactive | 2.92 µM (active) | inactive | inactive |  |  |  |  |  |
| C/C=C(\C)C(=O)OC[C@H]1O[C@@H](O[C@H]2[C@@H](O[C@H]3O[C@H](CO)[C@@H](O)[C@H](O)[C@H]3O[C@@H]3O[C@H](CO)[C@@H](O)[C@H](O)[C@H]3O)O[C@H](COC(=O)/C(C)=C/C)[C@@H](O)[C@@H]2O)[C@H](O)[C@@H](O)[C@@H]1O | inactive | inactive |  |  |  |  | 3.78% [at 11.6 µM] | -18.3% [at 11.5 µM] | -0.032% [at 11.6 µM] | -4.48% [at 11.5 µM] |  |
| COc1cc2c(c(OC)c1O)C(c1ccc(O)cc1)C1C(=O)OC3C(COC(=O)C1=C2)OC(CO)(OC1OC(COC(=O)/C=C/c2ccc(OC4OC(C)C(O)C(O)C4O)cc2)C(O)C(O)C1O)C3O (stereo not given) | inactive | inactive |  | 4.5 µM (active) |  |  | -10.6% [at 11.6 µM] |  | -14.9% [at 11.6 µM] | 0.553% [at 11.5 µM] |  |
